# Potency and affinity values are given separately.
# Key:
# [1] = system: Klebsiella pneumoniae; conditions: Concentration 32 ug.mL-1;; ASSAY_TEST Inhibition of Bacterial Growth; detection method Absorption (OD600); MEDIA CAMHB; plate type 384well; NBS; CORNING #3640; time 18 hr
# [2] = system: Candida albicans; conditions: Concentration 32 ug.mL-1; ASSAY_TEST Inhibition of Fungal Growth; detection method Absorption (OD530)
# [3] = system: Cryptococcus neoformans; conditions: Concentration 32 ug.mL-1; ASSAY_TEST Inhibition of Fungal Growth; detection method Resazurin; Absorption (OD600-OD570); plate type 384well; NBS; CORNING #3640
smiles,measurement,setting,value
NC(=O)Cn1nc2n(CCC(=O)NC3CCCCC3)c(=O)c3ccccc3n2c1=O,Inhibition,[1],14.53%
same,Inhibition,[2],0.47%
same,Inhibition,[3],-26.54%
CCOC(=O)c1ccc(NC(=O)Cn2nc3c4cc(-c5ccc(Cl)cc5)nn4ccn3c2=O)cc1,Inhibition,[1],8.16%
same,Inhibition,[2],4.56%
same,Inhibition,[3],-16.17%
Cc1ccc(-c2ccc3nn(Cc4cc(F)cc(F)c4)c(=O)n3n2)cc1C,Inhibition,[1],3.15%
same,Inhibition,[2],0.47%
same,Inhibition,[3],-8.58%
COc1ccccc1-n1ccn2c(SCC(=O)N3CCN(c4ccccc4F)CC3)nnc2c1=O,Inhibition,[1],14.09%
same,Inhibition,[2],3.15%
same,Inhibition,[3],-10.82%
CC(=O)c1ccc(N2CCN(C(=O)CCc3nnc4c5cc(-c6ccccc6)nn5ccn34)CC2)cc1,Inhibition,[1],14.87%
same,Inhibition,[2],3.08%
same,Inhibition,[3],-8.28%
COc1ccc(CNC(=O)Cn2nc3c(SCc4ccc(Cl)cc4)nccn3c2=O)cc1,Inhibition,[1],2.51%
same,Inhibition,[2],1.91%
same,Inhibition,[3],-11.5%
COc1ccc(-c2noc(Cn3nc4ccc(-c5ccccc5)nn4c3=O)n2)cc1OC,Inhibition,[1],11.35%
same,Inhibition,[2],4.81%
same,Inhibition,[3],-11.77%
Cc1cccc(NC(=O)CSc2nnc3c(=O)n(-c4ccccc4)ccn23)c1,Inhibition,[1],3.26%
same,Inhibition,[2],1.31%
same,Inhibition,[3],-14.94%
CCc1cccc(C)c1NC(=O)Cn1nc2ccc(SCc3ccc(Cl)cc3)nn2c1=O,Inhibition,[1],2.49%
same,Inhibition,[2],52.47%
same,Inhibition,[3],-13.19%
Cc1cccc(NC(=O)Cn2nc3c(SCc4ccc(Cl)cc4)nccn3c2=O)c1C,Inhibition,[1],15.65%
same,Inhibition,[2],5.99%
same,Inhibition,[3],-31.05%
Cc1ccc(-c2ccc3nn(Cc4ccc(N5CCCC5=O)cc4)c(=O)n3n2)cc1,Inhibition,[1],8.04%
same,Inhibition,[2],1.53%
same,Inhibition,[3],-7.16%
Cc1ccc(NC(=O)Cn2nc3cc(C)nc(Nc4ccc(F)c(C)c4)n3c2=O)cc1,Inhibition,[1],11.85%
same,Inhibition,[2],7.21%
same,Inhibition,[3],-5.79%
O=C(Cn1nc2c(SCc3ccc(Cl)cc3)nccn2c1=O)Nc1ccccc1F,Inhibition,[1],4.91%
same,Inhibition,[2],1.79%
same,Inhibition,[3],-4.96%
C=Cc1ccc(Cn2nc3c(=O)n(-c4ccc(C)c(C)c4)ccn3c2=O)cc1,Inhibition,[1],9.34%
same,Inhibition,[2],3.74%
same,Inhibition,[3],-5.84%
CSc1cccc(NC(=O)Cn2nc3c4c5c(sc4ncn3c2=O)CCCC5)c1,Inhibition,[1],-0.84%
same,Inhibition,[2],7.75%
same,Inhibition,[3],-24.58%
Cc1cc(NC(=O)Cn2c(=O)c3nnc(C(C)C)n3c3ccccc32)ccc1Br,Inhibition,[1],7.01%
same,Inhibition,[2],3.1%
same,Inhibition,[3],-11.52%
Cc1ccc(CNC(=O)Cn2nc3c(SC4CCCCC4)nccn3c2=O)cc1,Inhibition,[1],14.28%
same,Inhibition,[2],-1.05%
same,Inhibition,[3],-11.99%
Cc1ccc(NC(=O)Cn2nc3ccc(SC(C)(C)C)nn3c2=O)cc1C,Inhibition,[1],8.45%
same,Inhibition,[2],5.53%
same,Inhibition,[3],-7.37%
CC(C)Cn1c(=O)c2sccc2n2c(=O)n(Cc3ccc(Br)cc3)nc12,Inhibition,[1],4.98%
same,Inhibition,[2],-2.24%
same,Inhibition,[3],-27.05%
CCc1nnc2c(S(=O)(=O)N(Cc3cccc(OC)c3)c3cccc(C)c3)cccn12,Inhibition,[1],0.84%
same,Inhibition,[2],7.06%
same,Inhibition,[3],-5.34%
O=C(Cn1nc2ccc(-c3ccccc3)nn2c1=O)Nc1ccc(Cl)c(C(F)(F)F)c1,Inhibition,[1],4.19%
same,Inhibition,[2],14.71%
same,Inhibition,[3],-8.29%
Cc1cc(C)cc(Nc2nc(C)cc3nn(CC(=O)Nc4cccc(Cl)c4)c(=O)n23)c1,Inhibition,[1],7.28%
same,Inhibition,[2],4.92%
same,Inhibition,[3],-8.23%
COc1ccc(C)cc1NC(=O)CSc1nc2ccccc2n2cnnc12,Inhibition,[1],9.24%
same,Inhibition,[2],2.39%
same,Inhibition,[3],-3.58%
COC(=O)c1ccc(CN(c2cccc(C)c2)S(=O)(=O)c2cccn3c(C)nnc23)o1,Inhibition,[1],9.19%
same,Inhibition,[2],2.2%
same,Inhibition,[3],-7.03%
CCc1ccccc1Sc1nccn2c(=O)n(CC(=O)Nc3cccc(Br)c3)nc12,Inhibition,[1],8.38%
same,Inhibition,[2],2.9%
same,Inhibition,[3],-6.91%
COc1ccc(CN(c2ccc(OC)cc2)S(=O)(=O)c2ccc3nnc(C)n3c2)cc1,Inhibition,[1],9.27%
same,Inhibition,[2],0.4%
same,Inhibition,[3],-1.1%
CCCN(C)c1nccn2c(=O)n(CC(=O)Nc3cccc(Cl)c3F)nc12,Inhibition,[1],7.25%
same,Inhibition,[2],0.78%
same,Inhibition,[3],-6.38%
CC(C)Cn1c(=O)c2sccc2n2c(=O)n(Cc3ccc(Cl)cc3)nc12,Inhibition,[1],2.18%
same,Inhibition,[2],-1.9%
same,Inhibition,[3],-15.45%

# Source: ChEMBL document CHEMBL4513146, “CO-ADD screening of Karazin Kharkiv National University (Ukraine) compounds”
